Reference: publication PMC5540273 (PLoS ONE, 2017)
pKd: −log10 of the molar value.

What was measured:
[1] = tested on: RPS6KA5(Kin.Dom.2-C-terminal)
[2] = tested on: T1, RSK3(Kin.Dom.2-C-terminal)
T1 construct: gene RPS6KA2

[3] = tested on: T2, RSK4(Kin.Dom.2-C-terminal)
T2 construct: gene RPS6KA6

SNARK = tested on: T3, SNARK
T3 construct: gene NUAK2

[4] = tested on: T4, RSK1(Kin.Dom.2-C-terminal)
T4 construct: gene RPS6KA1

[5] = tested on: T5, RSK2(Kin.Dom.2-C-terminal)
T5 construct: gene RPS6KA3
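Further: kd values determined as follow-up on hits from a single-replicate KINOMEscan panel screen.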

Compound: Cn1cncc1-c1ccc2ncnc(Nc3ccc(OCc4ccccc4)cc3)c2c1 [GW320571]
- pKd (SNRK): 5.06

Compound: CN(C)CCN(C)C(=O)c1cc(-c2ccncc2)c(-c2ccc(Cl)c(O)c2)o1.Cl.Cl [SB-710397]
- pKd (SLK): 5.44

Compound: Nc1ncnc2[nH]c(-c3ccccc3)nc12 [AH5015]
- pKd (SNRK): < 5.00

Compound: Cc1cccc(-c2cc(Nc3ccncc3)c3ccccc3n2)n1 [GSK223675]
- pKd [1]: < 5.00

Compound: O=S(=O)(c1ccc(-c2ccnc3[nH]ccc23)cc1)N1CCCC1 [GSK846226]
- pKd (ROCK2): 6.46

Compound: CS(=O)(=O)c1ccc(-c2c(-c3ncn[nH]3)sc(N3CCOCC3)c2C#N)cc1
- pKd [2]: < 5.00
- pKd [3]: < 5.00

Compound: CC1=C(C(=O)Nc2cc3cn[nH]c3cc2F)C(c2ccc(C(F)(F)F)cc2)CC(=O)N1 (centres unmarked) [GSK429286]
- pKd (ROCK2): 8.57
- pKd (SNARK): 6.33

Compound: CSc1nn2c(=O)cc(N3CCOCC3)nc2n1Cc1cccc(C(F)(F)F)c1C [GSK2363608]
- pKd (ROCK2): 7.09

Compound: Fc1cc(Cl)ccc1Nc1ccnc2cc(-c3ccc(CN4CCCCC4)o3)ccc12 [GW560116]
- pKd [3]: 6.17

Compound: Cc1ccccc1-n1cnc2c(N)ncnc21 [SKF-97510]
- pKd [4]: < 5.00
- pKd (SLK): < 5.00

Compound: COc1cc2ncn(-c3cc(OCC4CCCO4)c(C(N)=O)s3)c2cc1OC (centres unmarked) [GSK204607]
- pKd (SIK2): < 5.00
- pKd (SLK): < 5.00

Compound: Fc1cc(Cl)ccc1Nc1ccnc2cc(I)ccc12 [GW551191]
- pKd [3]: 6.14

Compound: Nc1nc(-c2nccs2)c(-c2ccnc3ccccc23)s1 [GW693542]
- pKd [5]: < 5.00
